Test results reported in PubChem BioAssay (NCATS).
Records with an inconclusive call do not appear. Calls of active or inactive are those of the source. Calls come from the whole dose curve; as a rule, active = well fitted curve in the direction sought with a large enough effect; inconclusive = small, poorly fitted or top-dose-only effect, or another doubt; inactive = no such curve, though single readings can be large; an effect the other way counts as inactive or inconclusive.

What was measured:
HEK293 = experiment: Cytotoxic Profiling of Annotated Libraries Using Quantitative High-Throughput Screening (AID 1296008); details: Five cell lines viability, CellTiter-Glo ATP luminescence, 48-72 h; max response: hits give low values; note: nearly all actives have a fitted effect of over 60% in size
Procedure, shortened: (§1)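 Cells exposed to compounds for 48 or 72 hr at 37 degrees Celsius. Viability read as ATP-coupled luminescence with CellTiter-Glo after 10 min at room temperature.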

HaCat [1] = experiment: as above; details: Five cell lines viability, CellTiter-Glo ATP luminescence, 48-72 h; max response: hits give low values
Procedure, shortened: as §1

KB-3-1 = experiment: as above; details: Five cell lines viability, CellTiter-Glo ATP luminescence, 48-72 h; max response: hits give low values
Procedure, shortened: as §1

NIH3T3 [2] = experiment: as above; details: Five cell lines viability, CellTiter-Glo ATP luminescence, 48-72 h; max response: hits give low values
Procedure, shortened: as §1

HACAT [3] = experiment: qHTS assay to identify novel small-molecules to repurpose for Merkel cell carcinoma treatment (AID 1296009); details: MCC and control cell lines, CellTiter-Glo viability, 72 h; at 44.8 µM (top of the series) unless noted; note: nearly all actives have a fitted effect of over 60% in size
Procedure, shortened: (§2)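 Cells were treated for 72 hr at 37 degree celsius with compounds in 8- or 11-point dose response. Viability was read by CellTiter-Glo luminescence, normalized to no-cell (cytotoxicity) and DMSO controls.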

MCC-13 = experiment: as above; details: MCC and control cell lines, CellTiter-Glo viability, 72 h; series mostly up to 46 µM
Procedure, shortened: as §2

MCC-26 = experiment: as above; details: MCC and control cell lines, CellTiter-Glo viability, 72 h; series mostly up to 46 µM
Procedure, shortened: as §2

MKL-2 = experiment: as above; details: MCC and control cell lines, CellTiter-Glo viability, 72 h; series mostly up to 46 µM
Procedure, shortened: as §2

UISO = experiment: as above; details: MCC and control cell lines, CellTiter-Glo viability, 72 h; series mostly up to 46 µM
Procedure, shortened: as §2

WaGa = experiment: as above; details: MCC and control cell lines, CellTiter-Glo viability, 72 h; series mostly up to 46 µM
Procedure, shortened: as §2

C33A = experiment: Primary qHTS to identify gynecologic anti-cancer compounds using libraries of approved drugs and bioactive compounds (AID 1345084); details: Gynecologic cancer cell panel viability, ATPlite luminescence, 48 h; series mostly up to 57.5 µM; note: nearly all actives have a fitted effect of over 55% in size
Procedure, shortened: (§3)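 Cell viability after 48 h drug treatment, ATPlite luminescence readout; five doses.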

CAOV3 = experiment: as above; details: Gynecologic cancer cell panel viability, ATPlite luminescence, 48 h; series mostly up to 57.5 µM
Procedure, shortened: as §3

CASKI = experiment: as above; details: Gynecologic cancer cell panel viability, ATPlite luminescence, 48 h; series mostly up to 57.5 µM
Procedure, shortened: as §3

Es-2 = experiment: as above; details: Gynecologic cancer cell panel viability, ATPlite luminescence, 48 h; series mostly up to 57.5 µM
Procedure, shortened: as §3

HeLa = experiment: as above; details: Gynecologic cancer cell panel viability, ATPlite luminescence, 48 h; series mostly up to 57.5 µM
Procedure, shortened: as §3

Hek293T = experiment: as above; details: Gynecologic cancer cell panel viability, ATPlite luminescence, 48 h, control line for the selectivity index; series mostly up to 57.5 µM
Procedure, shortened: as §3

CRL-7250 = normal cell line; experiment: Cytotoxic Profiling of Annotated Libraries Using Quantitative High-Throughput Screening (AID 1296008); details: Five cell lines viability, CellTiter-Glo ATP luminescence, 48-72 h; max response: hits give low values; note: nearly all actives have a fitted effect of over 60% in size
Procedure, shortened: as §1

MKL-1 = experiment: qHTS assay to identify novel small-molecules to repurpose for Merkel cell carcinoma treatment (AID 1296009); details: MCC and control cell lines, CellTiter-Glo viability, 72 h; series mostly up to 46 µM; note: nearly all actives have a fitted effect of over 60% in size
Procedure, shortened: as §2

NIH3T3 [4] = experiment: as above; details: MCC and control cell lines, CellTiter-Glo viability, 72 h; at 44.8 µM (top of the series) unless noted
Procedure, shortened: as §2
% is set by controls: 0 for no effect and ±100 for the full control effect.

CN/C(=C\[N+](=O)[O-])NCCSCc1ccc(CN(C)C)o1
inactive: max response (HEK293) 0.484% | outcome (HaCat [1]) | max response (KB-3-1) 15% | max response (NIH3T3 [2]) -4.45% | outcome (HACAT [3]) | Potency (MCC-13) | Potency (MCC-26) | Potency (MKL-2) | Potency (UISO) | Potency (WaGa) | Potency (C33A) | Potency (CAOV3) | Potency (CASKI) | Potency (Es-2) | Potency (HeLa) | Potency (Hek293T)

COc1ccc(CCN(C)CCCC(C#N)(c2cc(OC)c(OC)c(OC)c2)C(C)C)cc1OC (stereo not given)
inactive: max response (CRL-7250) -12.1% | outcome (HaCat [1]) | max response (KB-3-1) -0.362% | max response (NIH3T3 [2]) 0.424% | outcome (HACAT [3]) | Potency (MCC-13) | Potency (MCC-26) | Potency (MKL-1) | Potency (MKL-2) | Potency (UISO) | Potency (WaGa) | Potency (C33A) | Potency (CAOV3) | Potency (CASKI) | Potency (Es-2) | Potency (HeLa) | Potency (Hek293T)

CCN(CC)CCCN(c1ccccc1)C1Cc2ccccc2C1
inactive: max response (CRL-7250) 2.42% | outcome (HaCat [1]) | max response (NIH3T3 [2]) -8.45% | outcome (HACAT [3]) | Potency (MCC-13) | Potency (MCC-26) | Potency (UISO) | Potency (CASKI) | Potency (Es-2) | Potency (HeLa)

OC(CCN1CCCCC1)(c1ccccc1)C1CCCCC1 (stereo not given)
inactive: outcome (CRL-7250) | outcome (HaCat [1]) | max response (KB-3-1) -15.6% | max response (NIH3T3 [2]) -0.663% | outcome (HACAT [3]) | Potency (MCC-13) | Potency (MCC-26) | Potency (MKL-1) | Potency (MKL-2) | Potency (UISO) | Potency (WaGa) | Potency (C33A) | Potency (CAOV3) | Potency (CASKI) | Potency (Es-2) | Potency (HeLa) | Potency (Hek293T)

C[C@]12CCC(=O)C=C1CC[C@@H]1[C@@H]2CC[C@@]2(C)[C@H]1CC[C@]2(O)C(=O)CO
inactive: max response (CRL-7250) -9.98% | max response (HaCat [1]) -3.7% | max response (KB-3-1) -11.6% | max response (NIH3T3 [2]) -17.4% | Potency (MCC-13) | Potency (MCC-26) | Potency (MKL-2) | Potency (UISO) | Potency (WaGa) | Potency (C33A) | Potency (CAOV3) | Potency (CASKI) | Potency (Es-2) | Potency (HeLa) | Potency (Hek293T)

C[C@]12CC[C@@H]3c4ccc(O)cc4C[C@@H](CCCCCCCCCS(=O)CCCC(F)(F)C(F)(F)F)[C@H]3[C@@H]1CC[C@@H]2O (stereo not given in full)
inactive: max response (CRL-7250) -49.4% | max response (HaCat [1]) -6.63% | max response (KB-3-1) 3.54% | max response (NIH3T3 [2]) -7.29% | Potency (MCC-13) | Potency (MCC-26) | Potency (MKL-1) | Potency (WaGa) | Potency (C33A) | Potency (CAOV3) | Potency (CASKI) | Potency (Es-2) | Potency (HeLa) | Potency (Hek293T)

CC(N=C(NC#N)Nc1ccncc1)C(C)(C)C (stereo not given)
inactive: outcome (CRL-7250) | outcome (HaCat [1]) | max response (KB-3-1) -0.411% | max response (NIH3T3 [2]) 0.852% | outcome (HACAT [3]) | Potency (MCC-13) | Potency (MCC-26) | Potency (MKL-1) | Potency (MKL-2) | Potency (UISO) | Potency (WaGa) | Potency (C33A) | Potency (CAOV3) | Potency (CASKI) | Potency (Es-2) | Potency (Hek293T)

CN(C)[C@@H]1C(=O)C(C(N)=O)=C(O)[C@@]2(O)C(=O)C3=C(O)c4c(O)ccc(Cl)c4[C@@H](O)[C@H]3C[C@@H]12
inactive: outcome (CRL-7250) | outcome (HaCat [1]) | outcome (NIH3T3 [2]) | outcome (HACAT [3]) | Potency (MCC-13) | Potency (MCC-26) | Potency (MKL-2) | outcome (NIH3T3 [4]) | Potency (UISO) | Potency (WaGa) | Potency (C33A) | Potency (CAOV3) | Potency (CASKI) | Potency (Es-2) | Potency (Hek293T)
